# Values without a mark were called inactive. Results filed as inconclusive are left out. A call without a number means that no potency is given here. Activity calls are given as the source filed them. Calls follow the shape of the dose curve; as a rule, active = well fitted curve in the direction sought with a large enough effect; inconclusive = small, poorly fitted or top-dose-only effect, or another doubt; inactive = no such curve, though single readings can be large; an effect the other way counts as inactive or inconclusive.
# What was measured:
# [1] = qHTS for Inhibitors of Plasmodium falciparum (DD2) proliferation (AID 504314);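 also: parasite DNA measured by SYBR Green fluorescence after red cell lysis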
# Summary of the method: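 Parasite proliferation measured as SYBR Green signal from Plasmodium DNA, mature erythrocytes lacking DNA. 72 h incubation, 37C; activity scaled between vehicle and 0.29 uM artemisinin, with correction from vehicle-only plates.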
# [2] = qHTS for Inhibitors of Plasmodium falciparum (7G8) proliferation (AID 504316); also: nearly all actives have a fitted effect of over 65% in size; also: potency is read from the fitted curve at half-maximal effect
# Summary of the method: (§1)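 Parasite growth measured as SYBR Green DNA fluorescence (ex 485, em 535 nm) after overnight lysis following 72 h culture at 37 °C, 0.3% parasitemia, 2.5% hematocrit. Values normalized against DMSO and 0.29 uM artemisinin controls, with plate-stack correction.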
# [3] = qHTS for Inhibitors of Plasmodium falciparum (CP250) proliferation (AID 504320)
# Summary of the method: as §1
# [4] = qHTS for Inhibitors of Plasmodium falciparum (HB3) proliferation (AID 504318); also: nearly all actives have a fitted effect of over 60% in size
# Summary of the method: as §1
# [5] = molecular target: Cytochrome P450 2C9 (Homo sapiens) (UniProt P11712); assay: qHTS Assay for Inhibitors and Substrates of Cytochrome P450 2C9 (AID 883); also: nearly all actives have a fitted effect of over 60% in size
# Cytochrome P450 2C9 (Homo sapiens), sequence (P11712 whole entry, looked up): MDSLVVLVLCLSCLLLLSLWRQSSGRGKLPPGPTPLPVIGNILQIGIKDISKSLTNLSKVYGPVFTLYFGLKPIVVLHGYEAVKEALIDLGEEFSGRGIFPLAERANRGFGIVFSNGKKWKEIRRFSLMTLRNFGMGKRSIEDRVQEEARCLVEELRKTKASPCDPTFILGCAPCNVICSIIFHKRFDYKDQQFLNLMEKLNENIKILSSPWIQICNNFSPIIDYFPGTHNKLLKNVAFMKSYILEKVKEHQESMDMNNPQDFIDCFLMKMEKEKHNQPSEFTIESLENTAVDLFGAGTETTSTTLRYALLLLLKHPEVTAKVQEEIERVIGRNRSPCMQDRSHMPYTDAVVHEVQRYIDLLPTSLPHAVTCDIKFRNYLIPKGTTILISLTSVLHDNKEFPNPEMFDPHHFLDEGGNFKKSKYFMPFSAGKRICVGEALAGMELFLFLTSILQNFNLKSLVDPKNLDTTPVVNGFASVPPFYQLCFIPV
# Summary of the method: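 Inhibition of CYP2C9 is scored as loss of luminescence, with 57uM sulphaphenazole defining 100% inhibition. Substrate Luciferin-H is used at 100uM, equal to its KM; enzyme at 10nM in 25mM KPO4, 60 min at 37C with NADPH regeneration.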
# [6] = molecular target: Cytochrome P450 3A4 (Homo sapiens) (UniProt P08684); assay: qHTS Assay for Inhibitors and Substrates of Cytochrome P450 3A4 (AID 884); also: potency is read from the fitted curve at half-maximal effect; nearly all actives have a fitted effect of over 50% in size
# Cytochrome P450 3A4 (Homo sapiens), sequence (P08684 whole entry, looked up): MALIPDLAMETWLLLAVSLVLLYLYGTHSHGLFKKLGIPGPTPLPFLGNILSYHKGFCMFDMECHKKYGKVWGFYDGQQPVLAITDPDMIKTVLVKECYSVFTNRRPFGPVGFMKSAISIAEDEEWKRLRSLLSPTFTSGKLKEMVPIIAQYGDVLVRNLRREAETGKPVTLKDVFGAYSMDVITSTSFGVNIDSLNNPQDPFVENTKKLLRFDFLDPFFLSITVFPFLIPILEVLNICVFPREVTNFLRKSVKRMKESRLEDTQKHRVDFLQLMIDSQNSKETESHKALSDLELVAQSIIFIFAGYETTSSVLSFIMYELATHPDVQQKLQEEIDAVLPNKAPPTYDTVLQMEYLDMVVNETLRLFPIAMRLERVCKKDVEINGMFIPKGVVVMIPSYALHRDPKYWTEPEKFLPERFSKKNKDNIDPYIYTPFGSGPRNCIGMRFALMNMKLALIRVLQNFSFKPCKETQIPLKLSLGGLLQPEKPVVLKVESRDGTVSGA
# Summary of the method: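 Luminescent readout of luciferin produced by CYP3A4 (20 nM) dealkylation of Luciferin-PPXE, 25 uM (its KM). NADPH-driven reaction ran 60 min at RT after 10 min compound preincubation; data scaled to 57 uM ketoconazole as 100% inhibition.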
# [7] = molecular target: Cytochrome P450 3A4 (Homo sapiens) (UniProt P08684); assay: qHTS Assay for Activators of Cytochrome P450 3A4 (AID 885); also: nearly all actives have a fitted effect of over 65% in size
# Summary of the method: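 Human CYP3A4 dealkylates Luciferin-PPXE to luciferin, which luciferase detection converts to light. Substrate was at its KM (25uM), buffer 200mM KPO4, reaction 60 min at RT.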
Structure (SMILES),Potency [1],Potency [2],Potency [3],Potency [4],Potency [5],Potency [6],"activity change, positive = activation [7]"
COc1ccc(-c2nc3c(c4c2C[C@H](c2ccccc2)OC4)CN(S(=O)(=O)c2ccc(C#N)cc2)CC3)c(C)c1,inactive,1.51 µM (active),inactive,–,–,–,–
COC(=O)C1=C(C(=O)OC)[C@@H]2N(C)c3ccc(OC)cc3[C@@]23C[C@@H](C(=O)OC)N(S(=O)(=O)c2ccc([N+](=O)[O-])cc2)C3=N1,inactive,1.51 µM (active),inactive,–,–,–,–
CCCCC1=CC2=CC(=O)C(C)(OC(=O)CC)C(=O)C2=CN1CCCCO (stereo unspecified),inactive,inactive,inactive,inactive,–,–,–
CCOC(=O)CCCNC(=O)N1CCc2nc(-c3ccc(OC)cc3C)c3c(c2C1)CO[C@@H](c1ccccc1)C3,inactive,1.69 µM (active),inactive,–,–,–,–
CCCCCCC(=O)Cc1cc(OC)c(OC)cc1C=C(C(=O)OCC)C(=O)OCC,inactive,inactive,inactive,inactive,inactive,3.16 µM (active),-90.7% [at 11.4 µM]
COCCN1C=C2C(=O)C(C)(OC(=O)CCc3ccccc3)C(=O)C=C2C=C1c1ccc(C#N)cc1 (stereo unspecified),inactive,inactive,inactive,inactive,–,–,–
COCCN1C=C2C(=O)C(C)(OC(=O)CCC(=O)OC)C(=O)C=C2C=C1C1CC1 (stereo unspecified),inactive,–,–,inactive,–,–,–

# From PubChem BioAssay (NCATS)
